Compounds with a hit are over-represented: about 1.8% of the library has one in this group of screens.
MBNL1 CUG block = inhibitors of human MBNL1 binding to CUG repeat RNA. TR-FRET MBNL1-His/biotin-(CUG)12 binding, 665/545 ratio. Potency, µM (highest dose often 57.5 µM), without a hit: at the top dose activity change, negative = inhibition, usual class: inhibitors. 0.036% of 280,000 active. Q9NR56; active means well fitted inhibition curve with a large enough effect in the signal ratio, with a control signal flat, not every such curve was filed as active; inconclusive means small, poorly fitted or top-dose-only effect, or effect the other way, or a change in a side signal; inactive means no such curve, though single readings can be large or run the other way; the % refers to the signal ratio; further: potency means the concentration at half of the fitted maximal effect; on the % scale 0 is the no-effect control and ±100 the full control effect
Target sequence (Q9NR56 whole entry, looked up): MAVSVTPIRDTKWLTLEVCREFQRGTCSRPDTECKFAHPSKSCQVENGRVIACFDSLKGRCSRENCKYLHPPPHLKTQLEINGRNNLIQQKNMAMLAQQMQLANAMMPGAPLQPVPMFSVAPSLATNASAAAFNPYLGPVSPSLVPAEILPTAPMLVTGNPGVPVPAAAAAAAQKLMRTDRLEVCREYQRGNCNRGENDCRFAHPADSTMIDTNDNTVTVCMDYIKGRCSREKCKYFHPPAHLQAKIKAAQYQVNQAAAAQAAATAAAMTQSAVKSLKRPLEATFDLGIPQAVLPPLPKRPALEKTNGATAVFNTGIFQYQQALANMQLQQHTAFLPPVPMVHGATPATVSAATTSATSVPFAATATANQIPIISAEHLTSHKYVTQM
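TR-FRET between His-tagged MBNL1 and biotin-(CUG)12 RNA, detected with Tb anti-His antibody (0.055 ng/ul) and streptavidin-XL665 (5 nM), 60 min at room temperature. Compounds titrated 92 nM to 58 uM; 665/545 nm ratio normalized to buffer and complex controls.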
ClpP mod = qHTS Assay for Activators of ClpP; ATP-dependent Clp protease proteolytic subunit (Bacillus subtilis (strain 168)), P80244; purified B. subtilis ClpP, FRET peptide cleavage, 20 min; Potency, µM (doses to about 57.5 µM), inactives show top-dose activity change, negative = active; 1.9% of 340,000 active; AID 651965, 2013; active means well fitted falling curve with a large enough effect; inconclusive means small, poorly fitted or top-dose-only effect; inactive means no such curve, though single readings can be large or run the other way; further: potency means the concentration at half of the fitted maximal effect; the source files actives as falling curves though it sought activators and does not explain the sign; nearly all actives have a fitted effect of over 65% in size
Target sequence (P80244 whole entry, looked up): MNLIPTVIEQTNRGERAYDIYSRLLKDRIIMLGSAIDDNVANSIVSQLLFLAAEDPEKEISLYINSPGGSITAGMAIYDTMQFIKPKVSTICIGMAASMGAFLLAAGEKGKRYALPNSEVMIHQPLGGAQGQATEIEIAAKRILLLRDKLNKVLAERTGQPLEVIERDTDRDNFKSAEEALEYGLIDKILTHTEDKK
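Purified B. subtilis ClpP, 10 microg/mL final in Tris/HCl pH8 with KCl, BSA, glycerol and Tween-20, cleaved an Abz/nitrotyrosine-quenched decapeptide. Fluorescence (ex 320, em 430) was read at 0 and 20 min at room temperature. Delta was normalized to 5.8 microM ADEP and DMSO/no-enzyme controls.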
TCR act = T cell receptor activation. primary human leukocytes, anti-CD3, IL-2 HTRF, 48 h. Potency, µM (titrated, usually from 9.22 µM), for inactives: at the top dose activation of IL-2 secretion, actives largely listed as activators. 330,000 tested, under 10 active. AID 504894; further: % of control where 0% means no effect
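Activity was scored as IL-2 release from primary human leukocytes given only a TCR signal (a-CD3 beads) plus compound for 48 hr. Detection used a two-antibody HTRF format read at 665nm.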
Mito fusion yeast = blocks mitochondrial division or promotes mitochondrial fusion; S. cerevisiae fusion-defective mutant growth rescue, CellTiterGlo 48 h; Potency, µM (series often up to 46.1 µM), without a hit: at the top dose growth rescue (activation), actives largely listed as activators; 0.23% of 320,000 active; AID 485298; further: potency means the concentration at half of the fitted maximal effect; % of control where 0% means no effect; nearly all actives have a fitted effect of over 45% in size
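Yeast fusion mutant, YPEG (non-fermentable carbon), compound, 48 h at 37C non-permissive; CellTiterGlo added, 10 min RT, luminescence read. Rescued growth = division inhibition.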
A-T KAP1 phos = candidate therapy for ataxia-telangiectasia. AID 485349. 0.19% of 320,000 active. Potency, µM (top dose mostly 57.5 µM), for inactives: at the highest dose activation, usual class: activators. F2112 A-T fibroblasts, KAP-1 phosphorylation AlphaLISA; neocarzinostatin DNA damage 30 min before lysis; further: potency means the concentration at half of the fitted maximal effect; % of control where 0% means no effect; nearly all actives have a fitted effect of over 45% in size
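ATM-like activity read as KAP-1 phosphorylation via AlphaLISA donor/acceptor antibody pairs after lysis and 6 hr at 25C. Cells were ATM-null patient fibroblasts (F2112, hTERT), dosed 60 min, then exposed to the DSB inducer NCS for 30 min.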
GRP78 ERSR act = inducers of ER stress response in human glioma cells. U87-MG GRP78 promoter luciferase reporter, 16 h. Potency, µM, for the others: top-dose activation, actives largely listed as activators. 0.02% of 420,000 active. AID 602332; further: potency means the concentration at half of the fitted maximal effect; series mostly up to about 76 µM; % of control where 0% means no effect; nearly all actives have a fitted effect of over 35% in size
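ERSR induction read as luciferase luminescence (Bright-Glo, 10 min at room temperature) in stably transfected human U87-MG glioma cells exposed to compounds for 16 h, using GRP78 as sensor.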
ClpP inh valid = validation of B. subtilis ClpP protease hits (inhibitors); shares compounds with ClpP mod; purified B. subtilis ClpP, FRET-FV substrate cleavage, 20 min; Potency, µM (top dose mostly 57.5 µM), for inactives: top-dose activity change, negative = inhibition, usual class: inhibitors; 40% of 470 active; further: potency means the concentration at half of the fitted maximal effect; on the % scale 0 is the no-effect control and ±100 the full control effect; nearly all actives have a fitted effect of over 70% in size
Starred values were filed as active, the others as inactive; ? = inconclusive; · = not tested or not shown; [ ] = remark or other dose. Unless noted, the call rests on the fitted dose curve; in most records, active means well fitted curve in the direction sought with a large enough effect; inconclusive means small, poorly fitted or top-dose-only effect, or another doubt; inactive means no such curve, though single readings can be large; an effect the other way counts as inactive or inconclusive.

SMILES	MBNL1 CUG block	ClpP mod	TCR act	Mito fusion yeast	A-T KAP1 phos	GRP78 ERSR act	ClpP inh valid
O=c1nc2c(-c3ccc(F)cc3Cl)n[nH]n2c2ccccc12	·	4.6%	·	·	·	-3.3%	·
CCC(C)c1ccc2oc(-c3ccc(NC(=O)c4ncn[nH]4)cc3)nc2c1 (stereo unspecified)	-2.4%	10µM*	·	16.8%	-3.6%	2.3%	21.7µM*
Cc1cccc2nc(CNC(=O)CN3Cc4cc(Cl)ccc4OC(C)C3)cn12 (stereo unspecified)	·	·	·	·	·	-3.7%	·
CC(C)c1ccc(S(=O)(=O)c2nnn3c2nc(N2CCOCC2)c2sccc23)cc1	·	-28.3%	·	·	·	-1.4%	·
COc1cccc(Cn2c(=O)c(-c3ccc(Cl)cc3)nc3cnc(OC)nc32)c1	·	·	·	·	·	-2.4%	·
COc1ccc(-c2cc(C(=O)N3CCC3)c3ccccc3n2)cc1OC	·	3.16µM*	3.2%	0.4%	5.4%	-4.8%	-2.2%
COc1ccc(-c2cc(C(F)(F)F)c3c(n2)sc2c(O)cc(=O)[nH]c23)c(OC)c1	·	0.1%	5.2%[46.1 µM]	-0.3%	2.3%	-6.7%	·
CC(C)(C)C(=O)NNC(=O)COc1ccc2ccccc2c1Br	24.7%	-0.6%	-6.3%	-1.6%	0.8%	-1.9%	·
O=C(Nc1cccc(-c2cn3ccccc3n2)c1)c1cc2ccccc2oc1=O	?	36.7%	·	13.8%	5.2%	1.2%	14.0%
Cc1ccc(SCC(Cc2ccccc2)N2CCN(C)CCC2=O)cc1 (stereo unspecified)	·	·	·	·	·	-2.5%	·
COc1cc2cc(CN(CCN3CCOCC3)C(=O)Nc3ccc(F)cc3)c(=O)[nH]c2cc1OC	-2.4%	4.5%	-0.6%	0.6%	6.1%	-3.4%	·
COc1ccc(NC(=O)c2ccco2)cc1NC(=O)c1cc2ccccc2o1	9.8%	79.9%	-0.2%	1.9%	10.7%	-5.2%	19.3µM*
Cc1noc2ncnc(Nc3ccc(F)cc3)c12	·	-3.5%	·	·	·	-3.0%	·
O=C1[C@H](Cc2ccccc2)NC/C=C\C[C@H](c2ccco2)N1Cc1ccccc1	·	-2.9%	·	·	·	-3.4%	·
COc1ccc([N+](=O)[O-])c(OC)c1C(=O)NC(=O)Nc1c(C)cccc1C	24.8%	0.5%	2.2%	-0.5%	-14.0%	-0.5%	·
CCOc1ccccc1CNC(=O)c1cc2c(=O)n(Cc3cccnc3)ccc2nc1C	·	6.31µM*	·	·	·	-1.6%	-2.3%
O=c1[nH]c2cc(Cl)ccc2c(O)c1-c1ccc(Oc2ccccc2)cc1	·	·	·	?	·	-5.0%	-15.1%
CCOc1ccc(CN2CCNC(=O)C2CC(=O)NCCc2cnccn2)cc1 (stereo unspecified)	4.1%	0.1%	-2.3%	-3.1%	1.4%	3.2%	·
CCC(C)NC(=O)c1ccc2nc(-c3cccs3)c(-c3cccs3)nc2c1 (stereo unspecified)	·	-28.1%	·	·	·	-2.5%	·
COc1ccc(CCCNC(=O)C2CCC(=O)N(CC3CCCCC3)C2)cc1 (stereo unspecified)	-0.9%	1.6%	4.1%	0.5%	29.7%	-5.5%	·
Cc1cc(C(=O)Nc2cccc(-c3nc(CNC(=O)c4sc(C)nc4C)c(C)o3)c2)c(C)o1	·	·	·	·	·	-3.4%	·
Cc1ccc(NS(=O)(=O)c2cccc(C(=O)N3CCCCC3)c2)cc1	·	76.8%	-2.5%	·	-0.8%	-6.2%	-0.1%
C[C@@H]1C(=O)O[C@H]2[C@H](O)[C@@]34[C@H]5CC(C(C)(C)C)[C@]36[C@H](OC(=O)[C@H]6O)O[C@]4(C(=O)O5)[C@@]12O (stereo partly specified)	·	·	·	·	·	-2.8%	·

High-throughput results (PubChem)
